# Bioassay records as filed in PubChem BioAssay.
# Measles CPE – compounds protecting cells from measles virus cytopathic effect, primary screen, measles RdRp inhibitor project, single point, MLSMR library, absorbance; Measles virus-infected cells, CPE protection; protection (pct of control), % at 4 µM; hit rate 1.5% among 140,000; AID 841, 2007; in the data active = protection mostly above about 24%, no sharp cut-off; inactive = mostly below about 26%
# Arbovirus inh – antivirals against arbovirus infection, primary screen, cell-based, full library, 10K replicate subset; arbovirus infection cell-based antiviral screen; inhibition, % at 10 µM; hit rate 0.37% among 200,000; in the data active = inhibition above about 30%
# HSV replic up – enhancers of HSV replication in host cells, fold increase, host cell viability. hit rate 0.005% among 220,000. maximum fold increase. HSV replication augmentation in cells; in the data active = maximum fold increase above about 1.5; tested in PC3 cells
# ROMK primary – ROMK potassium channel modulators, primary screen, cell-based, thallium flux, MLSMR library. ATP-sensitive inward rectifier potassium channel 1 (Homo sapiens), P48048. Tet-inducible ROMK, thallium flux fluorescence; actives lie on both sides. B-score at 10 µM. hit rate 2% among 130,000. AID 1918, 2009;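 active = signal ratio slope over the read window, or its plate-corrected B-score, at least 3 SD from the plate mean, either direction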;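 note: B-score of the F/F0 ratio slope over 7 to 12 s after thallium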
# KCC2 mod – KCC2 cotransporter modulators, thallium flux, primary screen, cell-based, HEK293 KCC2, FluoZin-2 fluorescence, MLSMR; KCC2 cells, thallium flux FluoZin-2 fluorescence; B-score of Tl+ flux slope (higher = more flux/activation; lower = inhibition) at 10 µM; hit rate 2.2% among 190,000; AID 1456, 2008;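 active = thallium flux slope and its plate-corrected score both differing from the plate sample mean at a set confidence after two filtering rounds, in either direction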;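 note: slope of fluorescence scaled to starting intensity during 10 to 20 s after thallium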
# * hit, by the source's call; i = inactive; nt = no result given. Shown are actives, neighbours in structure and some others; about 4% of the full set was active somewhere.
SMILES,Measles CPE,Arbovirus inh,HSV replic up,ROMK primary,KCC2 mod
Cc1cccc(C)c1NC(=O)CSC(=O)c1sc2ccccc2c1Cl,nt,nt,i,nt,0.4
O=C(CSCc1ccc(Br)cc1)N=Nc1c(O)[nH]c2ccccc12,2,14,i,nt,10*
CN(C)C(=O)N(CCCN1CCOCC1)Cc1cccc2ccccc12,nt,nt,i,nt,-0.83
NC(=O)c1ccc(Oc2ccc(C(N)=O)cc2)cc1,nt,nt,i,nt,-0.56
Cc1ccc(S(=O)(=O)N2CCN(C(=O)C3CCN(C(=O)c4ccccc4C)CC3)CC2)cc1C,nt,10,i,0.18,-0.11
COCCN(CCOC)c1nc(S(=O)(=O)c2ccc(C)cc2)c(Cl)s1,28*,-6,i,nt,-0.52
CCC1CCCCN1C(=S)NC(=O)c1ccc([N+](=O)[O-])cc1 (centres undefined),18,-3,i,nt,46*
O=C(N/N=C1/C(=O)c2cccc3cccc1c23)c1ccc(Cl)cc1,9,-25,i,1.1,4.8*
CCCC1=NN2C(=N)/C(=C\c3cc(C)n(-c4cccc(C)c4)c3C)C(=O)N=C2S1,6,33*,i,-0.64,0.85
O=C(CCCN1C(=O)c2ccccc2C1=O)Nc1cccc(S(=O)(=O)NC2=NCCC2)c1,nt,3,i,1.3,0.12
CCOC(=O)c1nc(-c2ccccc2)sc1C(C)=O,nt,nt,i,nt,-0.39
COC(=O)c1cc2oc3ccccc3c2n1CC(=O)Nc1ccccc1OC,10,-3,i,nt,0.093
CCC(C)(C)n1nnnc1C(c1ccc(OC)c(OC)c1)N1CCN(c2ccc(OC)cc2)CC1 (centres undefined),59*,9,i,-0.022,-0.51
O=C(NNC(=S)Nc1ccc(F)cc1)C1[C@H]2CCCC[C@@H]12 (some centres undefined),nt,nt,i,nt,1.6
C=CCn1c(CSCc2ccc(C)cc2)nnc1SCC(=O)NCc1ccccc1,-1,0,i,-1.9,-0.94
CC(=O)c1c(C)[nH]c(C(=O)CSc2ncnc3sc(-c4ccccc4)cc23)c1C,6,-9,i,nt,29*
CC1CCN(c2ccc(N3C(=O)C4CCCCC4C3=O)cc2[N+](=O)[O-])CC1 (centres undefined),48*,-1,i,0.021,1.4
CCOC(=O)c1c[nH][nH]c1=O,nt,nt,i,-0.019,0.45
O=C(NNS(=O)(=O)c1ccccc1Cl)c1nn(-c2ccc(F)cc2)ccc1=O,nt,nt,i,nt,-1.3
Cc1ccccc1OCCN(C#N)c1nc(N(C)C)nc(N(C)C)n1,nt,-3,i,-0.0029,-1.2
CNC(=S)N/N=C(\C)c1ccc(C)c(C)c1,4,-2,i,nt,5.1*
Cc1cc(C=C(C#N)C#N)c(C)n1-c1ccccc1,51*,18,i,0.54,-0.46
Cc1cc(C(=O)Nn2cnc3ccccc3c2=O)ccc1[N+](=O)[O-],nt,-1,i,-0.83,0.48
COc1c(Cl)cc(C(=O)Nc2ccccc2C(=O)O)cc1Cl,5,62*,i,nt,nt
CC(O)c1nc2ccccc2n1CCOc1ccccc1 (centres undefined),38*,8,i,-1.2,-0.85
SMILES,Measles CPE,Arbovirus inh,HSV replic up,ROMK primary,KCC2 mod
CCOC(=O)Cc1csc(NC(=S)NC(=O)c2ccc(C)cc2)n1,10,-2,i,nt,55*
O=C(NNS(=O)(=O)c1ccc2ccccc2c1)NC1CCCCC1,52*,-2,i,-1.3,-0.96
CC(C)NC(=S)N1CCN(Cc2ccc3c(c2)OCO3)CC1,nt,2,i,0.72,0.026
CC(C)=NOc1cc(NC(=O)CCl)cc([N+](=O)[O-])c1,4,-22,i,-1.5,-0.77
Cc1cccc2nc(CSc3ccccc3C(=O)O)cn12,54*,-2,i,nt,1.3
CC(C)(C)NC(=O)CSc1nc2ccc(NC(=O)CSc3nnnn3Cc3ccccc3)cc2s1,44*,18,i,-0.43,-1.8
O=S(=O)(Nc1cccc(-c2nc3cccnc3s2)c1)c1ccc2c(c1)OCCO2,9,31*,i,nt,0.064
CCCCOC(=O)N1CCOCCOCCOCC1,nt,nt,i,nt,0.087
COc1ccc(CNC(=O)Cc2csc(Nc3nc(=S)[nH]c4ccccc34)n2)cc1,19,-3,nt,nt,7*
O=C1CN(C(=O)/C=C/c2ccc(Cl)cc2)c2ccccc2N1,nt,31*,i,0.23,0.049
CN(Cc1ccccc1)c1ncnc2ccc(Br)cc12,10,5,i,-4.7*,-2.8
O=S(=O)(c1cccc(F)c1)N1CCN(C(=S)NCc2ccccc2)CC1,nt,4,i,0.07,-0.66
O=C(NC(Cc1ccccc1)C(=O)O)/C(=C/c1ccc([N+](=O)[O-])cc1)NC(=O)c1ccccc1Br (centres undefined),nt,5,i,nt,-0.046
Cc1ccc(CNC(=O)CCC(=O)c2cccs2)cc1,60*,2,i,-0.024,-0.27
NC(=S)N/N=C/c1ccc(-c2ccccc2)o1,nt,-6,i,-0.41,1.7
Cn1c(=O)c([N+](=O)[O-])c(NCC2CCCO2)c2ccccc21 (centres undefined),nt,nt,i,-0.066,-0.92
Cc1cc(=O)n2c(n1)NC(Nc1cccc(C)c1C)=NC2c1ccccc1 (centres undefined),nt,nt,i,nt,1.6
COc1ccc(C2=Nn3c(nnc3-c3ccncc3)SC2)cc1OC,5,49*,i,-0.45,-0.58
c1ccc(-c2nc(N3CCN(c4ccccc4)CC3)nc(-n3ccnc3)n2)cc1,38*,1,i,-1.2,-0.83
Cc1c(C(=O)O)c(=S)sn1CCOc1ccccc1,7,-3,i,1.6,-2.5*
COC(=O)c1oc2ccc(Br)cc2c1-n1cccc1,2,-8,i,-0.32,-0.7
Cn1c(N)c(C(=O)COC(=O)c2cc(S(=O)(=O)N3CCCCC3)ccc2Cl)c(=O)n(C)c1=O,27*,14,i,0.0071,-0.039
COc1cc(OC)c(C2SCCS2)c(OC)c1,33*,-2,i,-0.27,0.6
CN(C)CCCOC(=O)c1sc2ccccc2c1Cl,nt,10,i,nt,-1.1
CC(NC(=O)c1cccs1)c1nnc(SCc2ccc(Cl)cc2Cl)n1C (centres undefined),6,77*,i,nt,0.83
CC1CCCN(c2nc3c(c(=O)[nH]c(=O)n3C)n2CCCc2ccccc2)C1 (centres undefined),42*,18,i,nt,-0.65
CC(CCc1ccccc1)NC(=O)c1ccco1 (centres undefined),7,0,i,0.13,1.7
COc1ccccc1-c1nnc(SCC(=O)NC2CCS(=O)(=O)C2)n1CCc1ccccc1 (centres undefined),59*,0,i,0.61,-0.002
